What all share (test): DAPPL (digital affinity profiling via proximity ligation, sequencing); 10 mM Tris-HCl pH 7.5, 50 mM NaCl, 1 mM DTT, 4% glycerol, room temperature, 30 min; GST-TFs on glutathione beads, 16-mer random dsDNA library, 0.1% formaldehyde crosslink after washing; high values mean tight binding
One assay addresses T1, FLI1 (Homo sapiens, UniProt Q01543 1-452).
T1 sequence: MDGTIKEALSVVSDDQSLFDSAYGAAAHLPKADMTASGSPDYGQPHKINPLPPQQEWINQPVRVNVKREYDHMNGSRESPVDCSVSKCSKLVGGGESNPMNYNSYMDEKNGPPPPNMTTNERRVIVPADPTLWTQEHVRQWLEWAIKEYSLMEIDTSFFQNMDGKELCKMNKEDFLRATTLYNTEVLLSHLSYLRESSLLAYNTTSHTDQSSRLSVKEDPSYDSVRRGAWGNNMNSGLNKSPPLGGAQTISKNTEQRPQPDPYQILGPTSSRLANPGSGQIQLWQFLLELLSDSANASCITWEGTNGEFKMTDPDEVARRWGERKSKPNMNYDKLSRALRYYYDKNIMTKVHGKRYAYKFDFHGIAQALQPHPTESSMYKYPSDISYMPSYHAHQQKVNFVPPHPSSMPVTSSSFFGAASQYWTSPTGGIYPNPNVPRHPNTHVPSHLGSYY
The following applies: protein: recombinant; tags: N-terminal GST; dsDNA, one strand shown. The method in brief:
(§1)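 Each value of binding signal is a hexamer's read frequency for a factor divided by the same hexamer's frequency in the tag-only sample. Barcoded, bead-captured GST fusions of human transcription factors made in yeast were pooled with that sample and incubated with 200 nmole of a random double-stranded 16-mer DNA library in Tris/NaCl/DTT/glycerol buffer at room temperature for 30 min. Washing, 0.1% formaldehyde crosslinking, proximity ligation, PCR and Illumina NextSeq500 sequencing followed.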

Another assay concerns the target T2, ELK1 (Homo sapiens, UniProt P19419 1-428).
T2 sequence: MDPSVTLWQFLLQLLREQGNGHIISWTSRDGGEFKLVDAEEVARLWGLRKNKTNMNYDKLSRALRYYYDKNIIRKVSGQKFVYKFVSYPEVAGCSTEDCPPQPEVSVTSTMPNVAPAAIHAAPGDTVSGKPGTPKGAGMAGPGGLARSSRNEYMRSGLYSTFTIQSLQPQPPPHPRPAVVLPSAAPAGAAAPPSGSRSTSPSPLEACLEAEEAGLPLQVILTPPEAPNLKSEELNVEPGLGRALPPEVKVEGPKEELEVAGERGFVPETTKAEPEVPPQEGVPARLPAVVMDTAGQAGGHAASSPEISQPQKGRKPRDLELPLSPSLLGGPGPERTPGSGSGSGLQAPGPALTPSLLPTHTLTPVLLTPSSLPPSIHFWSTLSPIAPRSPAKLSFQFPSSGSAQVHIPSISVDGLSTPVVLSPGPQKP
The following applies: protein: recombinant; tags: N-terminal GST; dsDNA, one strand shown. The method in brief:
as §1

A further assay concerns the target T3, GABPA (Homo sapiens, UniProt Q06546 1-454).
T3 sequence: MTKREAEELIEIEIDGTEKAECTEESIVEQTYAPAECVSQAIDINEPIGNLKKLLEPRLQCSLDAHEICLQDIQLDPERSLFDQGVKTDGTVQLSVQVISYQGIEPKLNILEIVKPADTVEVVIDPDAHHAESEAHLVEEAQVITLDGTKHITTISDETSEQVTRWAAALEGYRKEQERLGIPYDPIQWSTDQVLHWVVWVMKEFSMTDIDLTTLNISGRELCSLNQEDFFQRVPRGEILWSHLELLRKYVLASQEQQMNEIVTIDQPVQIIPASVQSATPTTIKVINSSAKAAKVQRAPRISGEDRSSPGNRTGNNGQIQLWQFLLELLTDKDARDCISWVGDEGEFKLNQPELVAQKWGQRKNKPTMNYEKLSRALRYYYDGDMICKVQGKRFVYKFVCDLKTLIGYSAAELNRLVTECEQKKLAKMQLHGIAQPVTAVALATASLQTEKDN
The following applies: protein: recombinant; tags: N-terminal GST; dsDNA, one strand shown. Summed up:
as §1

The next assay deals with T4, ERG (Homo sapiens, UniProt P11308 1-479).
T4 sequence: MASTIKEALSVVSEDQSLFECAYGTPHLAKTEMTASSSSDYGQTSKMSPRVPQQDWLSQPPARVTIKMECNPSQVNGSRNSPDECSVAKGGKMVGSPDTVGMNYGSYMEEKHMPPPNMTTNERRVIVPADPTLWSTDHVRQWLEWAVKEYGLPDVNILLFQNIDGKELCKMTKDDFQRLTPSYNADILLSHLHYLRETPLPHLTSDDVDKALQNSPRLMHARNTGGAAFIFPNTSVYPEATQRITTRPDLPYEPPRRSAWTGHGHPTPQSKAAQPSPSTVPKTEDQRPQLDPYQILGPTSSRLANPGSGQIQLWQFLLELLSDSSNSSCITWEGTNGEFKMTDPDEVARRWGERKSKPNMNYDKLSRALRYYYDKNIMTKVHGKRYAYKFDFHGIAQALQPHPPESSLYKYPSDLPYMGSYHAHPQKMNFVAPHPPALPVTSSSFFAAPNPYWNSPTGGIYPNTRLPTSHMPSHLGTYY
The following applies: protein: recombinant; tags: N-terminal GST; dsDNA, one strand shown. Summed up:
as §1

The target in the next assay is ELF1 (Homo sapiens, UniProt P32519 1-619). The settings on record: protein: recombinant; tags: N-terminal GST; dsDNA, one strand shown. Summed up: as §1
Chain of ELF1 (P32519 whole entry): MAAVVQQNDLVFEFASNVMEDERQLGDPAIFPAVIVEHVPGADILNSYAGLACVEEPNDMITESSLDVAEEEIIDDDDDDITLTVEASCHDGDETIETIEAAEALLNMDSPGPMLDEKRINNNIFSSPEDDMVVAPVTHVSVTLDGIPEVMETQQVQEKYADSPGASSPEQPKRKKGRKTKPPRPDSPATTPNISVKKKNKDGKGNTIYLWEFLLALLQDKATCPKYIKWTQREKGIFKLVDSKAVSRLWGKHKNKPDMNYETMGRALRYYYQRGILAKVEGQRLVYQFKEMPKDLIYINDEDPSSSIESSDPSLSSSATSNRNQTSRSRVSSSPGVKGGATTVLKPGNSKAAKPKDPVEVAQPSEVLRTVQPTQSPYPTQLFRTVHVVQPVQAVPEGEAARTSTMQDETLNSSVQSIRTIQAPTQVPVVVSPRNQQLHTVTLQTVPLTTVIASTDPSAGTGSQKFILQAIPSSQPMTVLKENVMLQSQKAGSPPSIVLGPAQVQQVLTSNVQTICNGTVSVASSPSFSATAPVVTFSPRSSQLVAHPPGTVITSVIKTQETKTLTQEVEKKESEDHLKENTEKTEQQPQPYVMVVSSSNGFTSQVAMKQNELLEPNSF
Another assay concerns the target T5, EHF (Homo sapiens, UniProt Q9NZC4 1-300).
T5 sequence: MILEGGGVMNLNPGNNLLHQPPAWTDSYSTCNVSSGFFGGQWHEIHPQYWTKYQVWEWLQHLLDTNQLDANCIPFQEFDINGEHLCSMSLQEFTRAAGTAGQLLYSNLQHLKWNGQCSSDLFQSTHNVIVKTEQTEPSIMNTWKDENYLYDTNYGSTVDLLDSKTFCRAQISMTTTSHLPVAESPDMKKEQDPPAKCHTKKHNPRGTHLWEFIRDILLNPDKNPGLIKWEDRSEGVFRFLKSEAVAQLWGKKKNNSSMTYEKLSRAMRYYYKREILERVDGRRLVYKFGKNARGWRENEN
The settings on record: protein: recombinant; tags: N-terminal GST; dsDNA, one strand shown. The method in brief: as §1

For a further assay, the target named is SPI1 (Homo sapiens, UniProt P17947 1-270). The following applies: protein: recombinant; tags: N-terminal GST; dsDNA, one strand shown. Summed up: as §1
The target in a further assay is SPIB (Homo sapiens, UniProt Q01892 1-262). The following applies: protein: recombinant; tags: N-terminal GST; dsDNA, one strand shown. Summed up:
as §1

A further assay concerns the target T6, FEV (Homo sapiens, UniProt Q99581 1-238).
T6 sequence: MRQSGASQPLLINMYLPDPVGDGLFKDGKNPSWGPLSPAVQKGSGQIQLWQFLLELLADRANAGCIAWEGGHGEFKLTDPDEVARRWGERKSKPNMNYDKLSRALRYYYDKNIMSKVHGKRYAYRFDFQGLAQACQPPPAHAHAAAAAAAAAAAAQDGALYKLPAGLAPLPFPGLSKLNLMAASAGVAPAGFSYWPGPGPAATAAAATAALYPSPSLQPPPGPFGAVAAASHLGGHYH
The following applies: protein: recombinant; tags: N-terminal GST; dsDNA, one strand shown. Summed up:
as §1

The target of the next assay is ETV5 (Homo sapiens, UniProt P41161 1-510). The following applies: protein: recombinant; tags: N-terminal GST; dsDNA, one strand shown. The method in brief: as §1
Chain of ETV5 (P41161 whole entry): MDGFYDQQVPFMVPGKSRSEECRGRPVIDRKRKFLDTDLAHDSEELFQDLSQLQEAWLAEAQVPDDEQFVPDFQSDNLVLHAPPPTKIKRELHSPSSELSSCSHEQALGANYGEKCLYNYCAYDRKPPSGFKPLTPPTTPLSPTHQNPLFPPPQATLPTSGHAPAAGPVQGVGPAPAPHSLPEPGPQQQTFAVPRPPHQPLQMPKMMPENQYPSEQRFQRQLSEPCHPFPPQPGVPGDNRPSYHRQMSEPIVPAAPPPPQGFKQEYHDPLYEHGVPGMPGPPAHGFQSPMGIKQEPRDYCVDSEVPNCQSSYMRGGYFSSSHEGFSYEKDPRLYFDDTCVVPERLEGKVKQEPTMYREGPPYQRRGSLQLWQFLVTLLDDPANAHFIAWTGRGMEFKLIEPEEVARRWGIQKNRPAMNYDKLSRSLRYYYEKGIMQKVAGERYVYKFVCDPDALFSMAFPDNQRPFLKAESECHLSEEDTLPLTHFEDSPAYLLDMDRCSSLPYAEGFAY
A further assay deals with HSF1 (Homo sapiens, UniProt Q00613 1-529). The following applies: protein: recombinant; tags: N-terminal GST; chain copies: 3; dsDNA, one strand shown. Summed up:
as §1

A further assay addresses ELF4 (Homo sapiens, UniProt Q99607 1-663). The following applies: protein: recombinant; tags: N-terminal GST; dsDNA, one strand shown. The method in brief: as §1
A further assay addresses T7, ELK4 (Homo sapiens, UniProt P28324-2 1-405).
T7 sequence: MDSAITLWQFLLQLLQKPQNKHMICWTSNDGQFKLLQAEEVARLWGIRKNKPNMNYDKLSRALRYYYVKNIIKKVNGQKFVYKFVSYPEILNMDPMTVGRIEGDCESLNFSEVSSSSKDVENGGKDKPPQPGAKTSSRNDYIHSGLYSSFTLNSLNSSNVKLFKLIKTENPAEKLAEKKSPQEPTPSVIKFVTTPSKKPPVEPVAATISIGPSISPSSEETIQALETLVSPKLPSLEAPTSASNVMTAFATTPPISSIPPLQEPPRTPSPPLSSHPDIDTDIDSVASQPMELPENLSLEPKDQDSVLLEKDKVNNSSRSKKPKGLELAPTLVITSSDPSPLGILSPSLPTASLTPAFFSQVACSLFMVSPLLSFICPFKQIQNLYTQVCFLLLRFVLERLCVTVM
The settings on record: protein: recombinant; tags: N-terminal GST; dsDNA, one strand shown. The method in brief:
as §1

In a further assay the target is T8, ETV2 (Homo sapiens, UniProt O00321 1-342).
T8 sequence: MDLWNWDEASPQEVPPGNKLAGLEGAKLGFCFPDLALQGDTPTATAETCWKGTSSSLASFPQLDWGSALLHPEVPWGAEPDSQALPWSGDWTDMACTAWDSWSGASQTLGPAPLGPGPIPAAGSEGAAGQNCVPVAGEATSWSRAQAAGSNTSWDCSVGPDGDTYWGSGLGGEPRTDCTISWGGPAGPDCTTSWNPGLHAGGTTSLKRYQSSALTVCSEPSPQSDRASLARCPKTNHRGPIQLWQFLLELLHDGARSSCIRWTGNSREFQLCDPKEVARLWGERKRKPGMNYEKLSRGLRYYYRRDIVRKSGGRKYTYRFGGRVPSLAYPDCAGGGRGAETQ
The following applies: protein: recombinant; tags: N-terminal GST; dsDNA, one strand shown. Summed up: as §1

A further assay deals with T9, ELF3 (Homo sapiens, UniProt P78545 1-371).
T9 sequence: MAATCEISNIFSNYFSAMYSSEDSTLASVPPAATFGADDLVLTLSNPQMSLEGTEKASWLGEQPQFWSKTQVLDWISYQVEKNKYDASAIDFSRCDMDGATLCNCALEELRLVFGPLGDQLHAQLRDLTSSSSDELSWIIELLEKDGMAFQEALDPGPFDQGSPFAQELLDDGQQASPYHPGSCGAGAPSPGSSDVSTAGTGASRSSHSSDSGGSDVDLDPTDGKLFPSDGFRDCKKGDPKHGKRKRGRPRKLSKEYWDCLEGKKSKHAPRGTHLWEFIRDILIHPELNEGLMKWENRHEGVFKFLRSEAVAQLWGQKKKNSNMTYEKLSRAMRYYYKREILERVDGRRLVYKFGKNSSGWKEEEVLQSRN
The settings on record: protein: recombinant; tags: N-terminal GST; dsDNA, one strand shown. The method in brief: as §1

In the next assay the target is ETV1 (Homo sapiens, UniProt P50549 1-477). The following applies: protein: recombinant; tags: N-terminal GST; dsDNA, one strand shown. The method in brief: as §1
Chain of ETV1 (P50549 whole entry): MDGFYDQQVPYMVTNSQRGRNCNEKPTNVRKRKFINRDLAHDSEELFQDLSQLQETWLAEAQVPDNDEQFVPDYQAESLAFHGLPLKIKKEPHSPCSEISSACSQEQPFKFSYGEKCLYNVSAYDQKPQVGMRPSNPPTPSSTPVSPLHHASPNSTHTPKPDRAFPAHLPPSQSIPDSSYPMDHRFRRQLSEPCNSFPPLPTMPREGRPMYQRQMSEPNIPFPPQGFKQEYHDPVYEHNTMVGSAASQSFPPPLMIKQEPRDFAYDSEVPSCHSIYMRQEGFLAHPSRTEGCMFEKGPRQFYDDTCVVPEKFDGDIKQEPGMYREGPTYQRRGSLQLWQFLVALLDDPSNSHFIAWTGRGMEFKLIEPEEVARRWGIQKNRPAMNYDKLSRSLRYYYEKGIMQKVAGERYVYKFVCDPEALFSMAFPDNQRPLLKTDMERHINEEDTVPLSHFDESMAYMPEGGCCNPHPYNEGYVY
Another assay has as its target T10, ELK3 (Homo sapiens, UniProt P41970 1-407).
T10 sequence: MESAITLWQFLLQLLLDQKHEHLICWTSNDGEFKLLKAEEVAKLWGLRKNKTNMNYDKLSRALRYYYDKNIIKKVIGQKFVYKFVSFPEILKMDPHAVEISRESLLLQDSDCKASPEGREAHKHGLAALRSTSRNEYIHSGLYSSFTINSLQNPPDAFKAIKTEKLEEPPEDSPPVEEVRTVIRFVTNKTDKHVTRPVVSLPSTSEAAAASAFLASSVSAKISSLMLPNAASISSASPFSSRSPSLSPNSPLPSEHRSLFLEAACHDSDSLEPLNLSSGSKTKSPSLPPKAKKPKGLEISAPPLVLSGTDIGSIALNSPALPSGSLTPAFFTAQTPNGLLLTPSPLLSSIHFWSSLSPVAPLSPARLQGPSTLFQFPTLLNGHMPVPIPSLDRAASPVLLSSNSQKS
The following applies: protein: recombinant; tags: N-terminal GST; dsDNA, one strand shown. The method in brief:
as §1

Chain of SPIB (Q01892 whole entry): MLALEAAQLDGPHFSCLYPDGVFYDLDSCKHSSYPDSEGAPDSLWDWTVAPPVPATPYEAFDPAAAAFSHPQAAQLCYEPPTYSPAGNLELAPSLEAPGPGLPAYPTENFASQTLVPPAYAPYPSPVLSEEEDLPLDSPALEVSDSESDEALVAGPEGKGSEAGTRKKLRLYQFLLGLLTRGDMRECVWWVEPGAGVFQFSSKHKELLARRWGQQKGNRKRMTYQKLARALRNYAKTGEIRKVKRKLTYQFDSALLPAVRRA
Chain of ELF4 (Q99607 whole entry): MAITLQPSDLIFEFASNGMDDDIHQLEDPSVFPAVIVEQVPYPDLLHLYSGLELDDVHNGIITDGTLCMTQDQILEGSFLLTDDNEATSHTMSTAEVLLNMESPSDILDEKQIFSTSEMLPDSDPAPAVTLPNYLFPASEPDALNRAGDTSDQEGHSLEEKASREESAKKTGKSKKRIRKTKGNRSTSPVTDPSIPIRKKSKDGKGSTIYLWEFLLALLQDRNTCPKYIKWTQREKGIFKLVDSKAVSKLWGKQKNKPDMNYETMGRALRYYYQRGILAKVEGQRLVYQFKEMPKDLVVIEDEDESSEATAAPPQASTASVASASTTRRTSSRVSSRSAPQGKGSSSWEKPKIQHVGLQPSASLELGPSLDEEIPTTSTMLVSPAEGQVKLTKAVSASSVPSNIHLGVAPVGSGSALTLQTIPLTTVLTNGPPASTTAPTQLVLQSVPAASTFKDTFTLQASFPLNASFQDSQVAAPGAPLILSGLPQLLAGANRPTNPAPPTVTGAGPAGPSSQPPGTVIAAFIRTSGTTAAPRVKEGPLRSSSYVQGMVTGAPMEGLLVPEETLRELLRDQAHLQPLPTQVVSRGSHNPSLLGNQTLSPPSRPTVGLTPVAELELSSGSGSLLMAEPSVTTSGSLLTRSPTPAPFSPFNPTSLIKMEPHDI
Chain of HSF1 (Q00613 whole entry): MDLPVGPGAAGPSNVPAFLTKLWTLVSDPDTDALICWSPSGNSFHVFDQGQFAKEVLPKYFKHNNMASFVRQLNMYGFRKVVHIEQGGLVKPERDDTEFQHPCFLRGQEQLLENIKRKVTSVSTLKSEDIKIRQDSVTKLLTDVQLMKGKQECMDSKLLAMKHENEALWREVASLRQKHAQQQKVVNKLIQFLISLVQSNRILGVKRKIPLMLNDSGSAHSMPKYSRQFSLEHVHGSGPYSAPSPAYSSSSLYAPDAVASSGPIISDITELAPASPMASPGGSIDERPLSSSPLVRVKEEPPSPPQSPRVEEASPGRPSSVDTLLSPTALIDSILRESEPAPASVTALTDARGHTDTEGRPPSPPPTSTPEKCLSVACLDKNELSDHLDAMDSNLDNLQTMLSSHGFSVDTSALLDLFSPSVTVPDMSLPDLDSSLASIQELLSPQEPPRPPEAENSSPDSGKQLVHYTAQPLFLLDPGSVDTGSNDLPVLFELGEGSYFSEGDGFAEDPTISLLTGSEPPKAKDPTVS

Turning to CGATCG, the binding signal with FLI1 is 1.18 fold enrichment (6-mer frequency, TF over GST control); with ELK1 it was 1.12 fold enrichment (6-mer frequency, TF over GST control); with GABPA, 1.14 fold enrichment (6-mer frequency, TF over GST control); with ERG, 1.1 fold enrichment (6-mer frequency, TF over GST control); with ELF1, 1.13 fold enrichment (6-mer frequency, TF over GST control); with EHF it was 1.07 fold enrichment (6-mer frequency, TF over GST control). Also, the binding signal is 1.02 fold enrichment (6-mer frequency, TF over GST control) in the assay with SPI1; 1.03 fold enrichment (6-mer frequency, TF over GST control) in the assay with SPIB; 1.03 fold enrichment (6-mer frequency, TF over GST control) with FEV; 1.03 fold enrichment (6-mer frequency, TF over GST control) in the assay with ETV5; 1.09 fold enrichment (6-mer frequency, TF over GST control) in the assay with HSF1; 1.04 fold enrichment (6-mer frequency, TF over GST control) with ELF4. For the same sequence, the binding signal with ELK4 is 1.13 fold enrichment (6-mer frequency, TF over GST control); with ETV2 it was 1.12 fold enrichment (6-mer frequency, TF over GST control); in the assay with ELF3, 1.08 fold enrichment (6-mer frequency, TF over GST control); in the assay with ETV1, 1.03 fold enrichment (6-mer frequency, TF over GST control).
Take CAAGCA: the binding signal in the assay with FLI1 was 1.1 fold enrichment (6-mer frequency, TF over GST control); with ELK1, 1.1 fold enrichment (6-mer frequency, TF over GST control); with GABPA, 1.14 fold enrichment (6-mer frequency, TF over GST control); with ERG, 1.07 fold enrichment (6-mer frequency, TF over GST control); with ELF1 it was 1.18 fold enrichment (6-mer frequency, TF over GST control); in the assay with EHF, 1.02 fold enrichment (6-mer frequency, TF over GST control). The binding signal with SPI1 was 1.07 fold enrichment (6-mer frequency, TF over GST control); with SPIB, 1.06 fold enrichment (6-mer frequency, TF over GST control); in the assay with ELK3, 1.1 fold enrichment (6-mer frequency, TF over GST control); with FEV it was 1.13 fold enrichment (6-mer frequency, TF over GST control); with ETV5, 1.17 fold enrichment (6-mer frequency, TF over GST control); in the assay with HSF1 it was 1.03 fold enrichment (6-mer frequency, TF over GST control). Further, the binding signal with ELF4 was 1.16 fold enrichment (6-mer frequency, TF over GST control); in the assay with ELK4, 1.14 fold enrichment (6-mer frequency, TF over GST control); in the assay with ELF3 it was 1.28 fold enrichment (6-mer frequency, TF over GST control); with ETV1, 1.1 fold enrichment (6-mer frequency, TF over GST control).

The values are drawn from PMC7862700, “An all-to-all approach to the identification of sequence-specific readers for epigenetic DNA modifications on cytosine”.
